# LANA-H2B inh: blockers of LANA interaction with H2A/H2B – biochemical, FP readout, HTS, primary screen | cell-free LANA-H2A/H2B peptide, fluorescence polarization | inhibition, % (concentration not given with the values) | hit rate 0.6% among 320,000; in the data active = inhibition mostly above about 10%, no sharp cut-off; inactive = mostly below about 6.7%
# Target sequence (Q9QR71 whole entry, looked up): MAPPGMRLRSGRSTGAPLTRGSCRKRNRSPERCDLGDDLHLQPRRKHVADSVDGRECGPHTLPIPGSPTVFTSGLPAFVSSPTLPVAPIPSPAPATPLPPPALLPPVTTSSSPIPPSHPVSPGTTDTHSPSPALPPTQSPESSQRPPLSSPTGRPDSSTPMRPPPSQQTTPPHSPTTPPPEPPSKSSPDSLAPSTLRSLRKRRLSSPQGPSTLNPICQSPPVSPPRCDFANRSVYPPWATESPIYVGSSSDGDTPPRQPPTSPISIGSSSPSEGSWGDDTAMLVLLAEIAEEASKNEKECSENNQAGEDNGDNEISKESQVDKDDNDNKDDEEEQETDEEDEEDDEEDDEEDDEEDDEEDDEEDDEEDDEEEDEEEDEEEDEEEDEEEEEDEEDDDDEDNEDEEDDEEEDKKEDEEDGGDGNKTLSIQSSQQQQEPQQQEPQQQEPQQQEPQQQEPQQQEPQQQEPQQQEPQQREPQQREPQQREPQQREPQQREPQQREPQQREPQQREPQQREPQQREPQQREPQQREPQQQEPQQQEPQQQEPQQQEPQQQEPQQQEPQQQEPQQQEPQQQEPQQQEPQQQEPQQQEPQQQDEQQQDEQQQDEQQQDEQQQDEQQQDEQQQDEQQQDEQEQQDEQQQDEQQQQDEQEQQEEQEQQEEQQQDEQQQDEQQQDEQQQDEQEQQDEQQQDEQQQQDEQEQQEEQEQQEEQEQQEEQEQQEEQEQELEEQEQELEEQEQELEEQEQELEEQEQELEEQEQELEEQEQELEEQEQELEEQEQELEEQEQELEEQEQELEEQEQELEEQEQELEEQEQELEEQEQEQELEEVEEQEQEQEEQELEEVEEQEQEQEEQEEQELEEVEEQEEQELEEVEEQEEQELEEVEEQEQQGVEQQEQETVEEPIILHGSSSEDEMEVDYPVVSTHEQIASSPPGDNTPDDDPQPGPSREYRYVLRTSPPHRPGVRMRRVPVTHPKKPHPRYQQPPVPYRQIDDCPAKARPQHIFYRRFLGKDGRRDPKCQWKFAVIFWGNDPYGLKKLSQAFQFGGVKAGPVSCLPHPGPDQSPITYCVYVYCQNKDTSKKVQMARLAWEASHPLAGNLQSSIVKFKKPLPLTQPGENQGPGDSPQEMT
# Keap1 Nrf2 FP: Keap1-Nrf2 protein-protein interaction inhibitors, primary screen, biochemical, fluorescence polarization, single point; hit rate 0.15% among 340,000; inhibition, % at 9.4 µM; Keap1 Kelch-Nrf2 peptide fluorescence polarization, 1536-well; in the data active = inhibition above about 12%; inconclusive = no clear call, values can overlap the other calls; inactive = below about 7.3%;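 also: human Keap1 Kelch domain with fluorescein labeled Nrf2 9mer peptide probe; 0% = neutral control wells and 100% = peptide positive control; higher means more block of Keap1 binding to Nrf2 peptide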
# LANA DNA inh: inhibitors of KSHV C-LANA binding to DNA, primary screen, biochemical, fluorescence polarization, FAM-LBS DNA, MBP-C-LANA, single point; hit rate 0.078% among 340,000; Kaposi's sarcoma herpesvirus LANA C-terminal domain (residues 932-1162) DNA binding; inhibition, % at 9 µM; AID 504423, 2011;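 active = highest replicate inhibition at or above 60% at 9 µM, even if other replicates fall short; inactive = all replicates below 60% inhibition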;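 also: 0% = neutral control wells and 100% = 4 µM acridine orange control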
# Cardiac RTF inh: cardiac RTF calcium sensitivity inhibitors, primary screen, biochemical, IANBD-TnC fluorescence, EC70 calcium; Troponin I, cardiac muscle (Homo sapiens) + Troponin T, cardiac muscle (Homo sapiens) + …; hit rate 0.12% among 340,000; IANBD-labeled cardiac RTF, Ca2+ fluorescence; inhibition, % at 7.15 µM;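 active = inhibition above the mean inhibition of all tested compounds plus 3 SD, cut at about 17% in these data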;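 also: assay run at fixed EC70 calcium of 1.6 mM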
# cardiac RTF act: cardiac RTF calcium sensitivity activators, primary screen, biochemical, IANBD-TnC fluorescence, EC20 calcium; hit rate 0.24% among 340,000; IANBD-labeled TnC RTF fluorescence at EC20 calcium; 0% EC20 calcium, 100% full calcium; Troponin I, cardiac muscle (Homo sapiens) + Troponin T, cardiac muscle (Homo sapiens) + …; AID 493008, 2010; activation, % at 7.2 µM;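 active = activation above the mean over all tested compounds plus 3 SD, cut at about 30% in these data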;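 also: rise in fluorescence read as greater calcium sensitivity of cardiac thin filaments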
# The depositor's hits bear a star; u = inconclusive; x = not tested or not shown; + = active, no number. A selection: hits, their analogues and other compounds. The true share with any hit is near 0.98%.
SMILES,LANA-H2B inh,Keap1 Nrf2 FP,LANA DNA inh,Cardiac RTF inh,cardiac RTF act
O=C(CN1CCN(S(=O)(=O)N2CCCCC2)CC1)Nc1cc(Cl)cc(Cl)c1,8,1,0,-10,-3
COCCNc1nc(N2CCCCC2)c2cnn(C)c2n1,2,-3,-1,-4,3
Nc1nnc(SCCCOc2ccc(F)cc2)s1,25*,2,-1,1,-5
O=C1C2C3C=CC(C3)C2C(=O)N1Nc1ccc([N+](=O)[O-])cc1[N+](=O)[O-] (configuration not stated),16*,-1,1,-11,3
O=C(Nc1ccc(S(=O)(=O)Nc2nccs2)cc1)/C(=C/c1ccccc1Cl)NC(=O)c1ccccc1,-3,2,0,-4,-7
O=C(COC(=O)/C=C/c1ccccc1Cl)NC1CCCC1,-1,-3,0,0,-1
C=CCNC(=S)NC(CC(=O)OC)c1ccc2c(c1)OCO2 (configuration not stated),0,-1,0,11,0
O=C(NCC(=O)c1ccccc1)OCc1ccc([N+](=O)[O-])cc1,-2,-2,-1,-10,3
COC(=O)c1ccccc1NC1=C/C(=N\S(=O)(=O)c2cccs2)c2ccccc2C1=O,-1,-1,0,-1,1
O=C(O)c1cccc(-n2c(/C=C/c3ccccc3)nc3ccccc3c2=O)c1,-3,-5,0,5,-5
O=c1c2ccccc2nc(SCc2ccc([N+](=O)[O-])cc2)n1-c1ccccc1,1,0,1,-2,-1
O=C(O)c1c(Cl)cccc1Cl,+,-1,-1,-2,-4
O=C(Cc1ccc2c(c1)CCCC2)Nc1ccccc1Br,4,4,1,-4,-1
O=C(NC(=S)Nc1ccc2c(c1)OCCO2)c1ccccc1F,13*,-2,0,-1,0
C[C@@H](C(=O)Nc1nc2ccccc2s1)N1C(=O)C2CC=CCC2C1=O (some centres not stated),-5,-5,0,-11,-3
CCOC(=O)c1c(C)cc(C)[nH]c1=O,-3,-3,1,-3,8
Cc1ccc(-c2nc(C(F)(F)F)cc(=O)[nH]2)cc1,0,-4,1,-9,10
Cn1cccc1/C=C1\CCC/C(=C\c2cccn2C)C1=O,-1,-134,-12,-310,181*
COc1ccc(N=C2S/C(=C\c3ccc(N4CCOCC4)o3)C(=O)N2CCc2c[nH]c3ccccc23)cc1,-3,-5,1,-28,32*
N#Cc1nc(COc2ccc(Br)cc2)oc1N1CCCCCC1,-3,-7,0,1,9
O=C(Cc1ccc2ccccc2c1)Nc1ccccc1Br,39*,3,-3,4,-4
CCN(CC)c1ccc(/C=c2/sc3nnc(-c4ccccc4C)n3c2=O)cc1,-4,-3,-1,-19,43*
O=C(COc1ccccc1)NC1CCCN(Cc2ccccc2F)C1 (configuration not stated),3,0,-1,-1,0
CCN(CC(=O)Nc1ccccc1C(F)(F)F)C(=O)c1ccc(-n2nc(C)c(CCC(=O)OC)c2C)cc1,x,1,0,-74,62*
CCC(=O)N1CCN(c2ccc(NC(=S)NC(=O)c3cc4ccccc4o3)cc2)CC1,94*,0,-1,4,0
SMILES,LANA-H2B inh,Keap1 Nrf2 FP,LANA DNA inh,Cardiac RTF inh,cardiac RTF act
O=C(NCc1ccccn1)c1cccc(NS(=O)(=O)c2cccc(Cl)c2)c1,0,1,0,1,-3
COc1ccc(NC2=C(Cl)C(=O)N(c3ccccc3)C2=O)c(OC)c1,15*,-1,2,-22,-3
CCCN1CCc2c(sc(NC(=S)NC(=O)c3ccccc3)c2C#N)C1,1,-43,-3,-60,31*
Cc1c(C(=O)NCc2ccoc2)oc2ccc3c(c12)C(=O)CC(C)(C)O3,29*,-4,1,-6,6
CCC(=O)C1CCCN(C(=O)c2ccc(OC3CCN(C(=O)CCOC)CC3)cc2)C1 (configuration not stated),3,-3,-1,0,-3
CCC(C(=O)NC1CC(C)(C)NC(C)(C)C1)c1ccccc1 (configuration not stated),14*,-2,0,-3,3
Cc1ccc(NC(=O)O/N=C/c2ccc(Br)cc2)cc1,-5,-1,-1,-4,7
COc1cc(N2CCCC2)c(OC)cc1/C=C(/C#N)c1ccc(F)cc1,-69*,-3,1,-68,14
Cc1cc(NC(=O)C2CCN(S(=O)(=O)Cc3ccccc3)CC2)ccc1-n1cnnn1,43*,1,-2,-4,3
COc1ccc(CCn2c(C)nc3c(c(=O)c4ccccc4n3C)c2=O)cc1,11*,-2,-2,-4,5
CCc1c2ccccc2nn1-c1ccccc1C(=O)C(C)=O,10*,-4,0,-8,2
CCN(CC)c1ccc2cc(S(=O)(=O)c3ccc(C)cc3)c(=O)oc2c1,4,u,36,-40,53*
Cc1ccc(NC(=O)CN2C(=O)NC3(CCCC3)C2=O)cc1S(=O)(=O)N1CCCCC1,2,-3,1,6,-5
CCOC(=O)C(CCCCCCC(NC(C)=O)(C(=O)OCC)C(=O)OCC)(NC(C)=O)C(=O)OCC,3,-3,0,0,83*
C=C(C)CNC(=O)c1ccc2nc(Cc3ccc(OC)cc3)oc2c1,0,-4,0,0,-3
O=C(COC(=O)c1cc[n+]([O-])cc1)Nc1ccccc1Sc1ccccc1,140*,-8,1,-8,7
COc1ccccc1C/C(N)=N/OC(=O)COc1cc(C)cc(C)c1C,1,-2,0,4,-5
CCCCn1c(N)c(N(Cc2ccccc2OC)C(=O)c2cc(CC)c(C)s2)c(=O)[nH]c1=O,0,0,0,1,0
COc1ccc(-n2c(=S)[nH]c3cc(C(=O)Nc4cccc(C)c4)ccc3c2=O)cc1,0,-2,0,-18,-2
Cc1nnc(SCC(=O)c2cc(C)n(-c3ccc4c(c3)OCO4)c2C)s1,27*,0,1,-2,-8

# Assay outcomes deposited in PubChem by several laboratories.
